This is part of a sample that, as a whole, favours compounds with a hit. Of some 83,000 tested, about 20% had one in any assay.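 48-hour exposure, single concentration, 96-well plates; percent growth endpoint where 0 means no net growth. Active: below 10.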 The source made the active and inactive calls.
Columns and labels:
Test in all cases: NCI-60 one-dose screen, 48 h (100 = growth as untreated, 0 = no growth, -100 = all killed)
Settings in all cases: 10 µM unless noted
[1] = tested on: HCT-15 colon
[2] = tested on: HT29 colon
[3] = tested on: SNB-75 CNS
[4] = tested on: SNB-19 CNS
[5] = tested on: U251 CNS
[6] = tested on: PC-3 prostate
[7] = tested on: SK-MEL-5 melanoma
[8] = tested on: UACC-62 melanoma
[9] = tested on: LOX IMVI melanoma
[10] = tested on: SK-MEL-28 melanoma

Measured: growth

O=C1/C(=C/c2ccccc2)SC(=Nc2ccccc2)N1Nc1ccccc1
active: [1] 9.11% | [2] 5.63% | [5] 6.12% | [6] 9.43% | [7] -95.7% | [8] -4.34% | [9] -62.1% | [10] 8.52%
inactive: [3] 24.2% | [4] 23.3%

CC(C)(C)[Si](C)(C)OC1[C@@H](O[Si](C)(C)C(C)(C)C)[C@@H](CNC(=O)NC(=O)NC(=O)CI)O[C@H]1n1cnc2c(NC(=O)Nc3ccccc3)ncnc21 (stereo not given in full)
active: [2] -39.8% | [9] -80.7%
inactive: [1] 83.1% | [3] 68.1% | [4] 103% | [5] 32.5% | [6] 14.7% | [7] 102% | [8] 75.4% | [10] 125%

CC(=O)c1ccc(Br)c([N+](=O)[O-])c1
inactive: [1] 104% | [2] 98% | [3] 92.7% | [4] 98.7% | [5] 104% | [6] 104% | [7] 99.9% | [8] 111% | [9] 90% | [10] 118%

CCN1C(=O)N(CC)C2C1NC(=O)N2/N=C/C=C/c1ccccc1 (stereo not given)
inactive: [1] 26.9% | [2] 14.6% | [3] 30.8% | [4] 47.3% | [5] 38.8% | [6] 34.6% | [7] 18% | [8] 20.6% | [9] 32.9% | [10] 53.2%

COc1cccc(-c2nc3sccn3c2-c2ccnc(NCCN3CCCN(C)S3(=O)=O)n2)c1
inactive: [1] 68% | [2] 50.6% | [3] 62.5% | [4] 123% | [5] 99.9% | [6] 87.2% | [7] 84.1% | [8] 15.2% | [9] 45.2% | [10] 53%

CS(=O)(=O)c1ccc(C(=O)N2N=C(c3ccccc3)CC2c2ccc3c(c2)OCO3)cc1 (stereo not given)
inactive: [1] 85.7% | [2] 104% | [3] 88.2% | [4] 103% | [5] 91.4% | [6] 85.1% | [7] 101% | [8] 96.4% | [9] 95.5% | [10] 106%

CC(C)(C)c1nn(-c2ccccc2)c2c1C(=O)CSC(c1ccc3c(c1)OCO3)N2 (stereo not given)
inactive: [1] 89.9% | [2] 100% | [3] 98.4% | [4] 101% | [5] 107% | [6] 84.4% | [7] 110% | [8] 85.3% | [9] 87% | [10] 109%

N#Cc1ccc(-c2ccc(-c3cccs3)o2)cc1F
inactive: [1] 79.7% | [2] 84.5% | [3] 44.9% | [4] 110% | [5] 67.2% | [6] 87.5% | [7] 84.4% | [8] 81.6% | [9] 80.2% | [10] 91.9%

O=C(Nc1cccc(N=Cc2c(O)ccc3ccccc23)c1)c1ccccc1
inactive: [1] 93.6% | [2] 90.9% | [3] 77.9% | [4] 101% | [5] 92.6% | [6] 86.9% | [7] 91.3% | [8] 94.4% | [9] 96.1% | [10] 107%

Cc1ccc(C(=O)CC(=O)C(F)(F)C(F)(F)C(F)(F)F)s1
inactive: [1] 105% | [2] 110% | [3] 96% | [4] 104% | [5] 108% | [6] 92.8% | [7] 106% | [8] 96.6% | [9] 104% | [10] 110%

COc1cccc(-c2cc(-c3cccs3)c(C#N)c(=O)[nH]2)c1
inactive: [1] 97.8% | [2] 116% | [3] 98.4% | [4] 99.9% | [5] 100% | [6] 103% | [7] 107% | [8] 96.3% | [9] 99.5% | [10] 115%

CO[C@H](C(=O)[C@@H](O)[C@@H](C)O)[C@@H]1Cc2cc3cc(O[C@H]4C[C@@H](O[C@H]5C[C@@H](O)[C@H](O)C(C)O5)[C@H](O)C(C)O4)c(C)c(O)c3c(O)c2C(=O)[C@H]1O[C@H]1C[C@@H](O[C@H]2C[C@@H](O[C@H]3C[C@](C)(O)C(=O)C(C)O3)[C@@H](O)C(C)O2)[C@H](O)C(C)O1 (stereo not given in full)
inactive: [1] 20.2% | [4] 10.8%
active: [2] -13.9% | [3] -65.5% | [5] 2.98% | [6] 6.86% | [7] -32.2% | [8] -30.7% | [9] -5.83% | [10] -18.8%

CC(=O)C1CCC2C3CC(C)=C4CC(O)CCC4(C)C3CCC12C (stereo not given)
inactive: [1] 100% | [2] 96.4% | [3] 100% | [4] 97.5% | [5] 97.5% | [6] 88.2% | [7] 99.4% | [8] 91.6% | [9] 92.1% | [10] 105%

C=C1C(=O)O[C@H]2[C@H]1CC/C(COC(=O)N[C@@H](Cc1c[nH]c3ccccc13)C(=O)OC)=C\CC[C@@]1(C)O[C@@H]21
active: [1] -12.1% | [2] -29.5% | [9] -38.5% | [10] 6.71%
inactive: [3] 68.7% | [4] 66.8% | [5] 25.3% | [6] 33.3% | [7] 21.8% | [8] 27.8%

COc1cc(CN2CCC(N3CCCC3=O)c3ccccc32)cc(OC)c1OC (stereo not given)
inactive: [1] 108% | [2] 80.5% | [3] 84.1% | [4] 83.6% | [5] 85.5% | [6] 66% | [7] 40.5% | [8] 64.4% | [9] 76.3% | [10] 98.2%

O=C1/C(=C/N2N=C(c3ccc(Cl)cc3)CC2c2ccccc2O)SC(=S)N1c1cccc(C(F)(F)F)c1 (stereo not given)
inactive: [1] 43.5% | [2] 37.6% | [3] 38.4% | [4] 71% | [5] 45.1% | [6] 23.6% | [7] 79.7% | [8] 52.3% | [9] 48.3% | [10] 73.9%

Brc1ccsc1Br
inactive: [1] 111% | [2] 105% | [3] 83.5% | [4] 106% | [5] 109% | [6] 107% | [7] 106% | [8] 109% | [9] 108% | [10] 106%

CC(C)(C)[Si](C)(C)OC1[C@@H](CNC(N)=O)O[C@@H](n2cnc3c(NC(=O)Nc4ccccc4)ncnc32)[C@H]1O[Si](C)(C)C(C)(C)C (stereo not given in full)
inactive: [1] 48.3% | [3] 73.9% | [4] 88.4% | [5] 62.2% | [6] 17% | [7] 76.9% | [8] 83.3% | [9] 32.3% | [10] 92.7%
active: [2] -7.1%

COc1ccc(-n2c(COc3ccc(F)cc3)n[nH]c2=S)cc1
inactive: [1] 114% | [2] 103% | [3] 97.7% | [4] 106% | [5] 97.4% | [6] 154% | [7] 105% | [8] 98.6% | [9] 104% | [10] 127%

O=C(Nc1ccc(Br)cc1)c1ccc(Cl)c(Cl)c1
inactive: [1] 32.3% | [2] 40.1% | [3] 38.6% | [4] 35% | [5] 32.4% | [7] 49.4% | [8] 43.6% | [9] 33.3% | [10] 73%
active: [6] -22%

CCCCc1nc(Cl)c(C2CC(c3ccc(S(N)(=O)=O)cc3)=NN2c2cc(Cl)cc(Cl)c2)[nH]1 (stereo not given)
inactive: [1] 45.7% | [2] 23.3% | [3] 62.2% | [4] 36.4% | [5] 23.5% | [6] 36.4% | [7] 57.9% | [8] 38.8% | [10] 55.2%
active: [9] -6.25%

COC(=O)c1ccc2c(c1)nc(-c1cc3ccccc3[nH]c1=O)n2-c1cc(C(C)(C)C)[nH]n1
active: [2] 7.39%
inactive: [1] 78.2% | [3] 101% | [4] 35% | [5] 39.7% | [6] 53% | [7] 74.9% | [8] 51.2% | [9] 11.2% | [10] 84.1%

N=C(N)c1ccc(-c2ccc(-c3ccco3)o2)cc1F
inactive: [3] 41.4% | [4] 67.2% | [6] 24.5%
active: [1] -40.6% | [2] -2.59% | [5] -16.8% | [7] -93.6% | [8] -68.6% | [9] -9.26% | [10] -46.8%

COc1cc(/C=C2\CN(C(=O)OC(C)(C)C)C/C(=C\c3ccc(O)c(OC)c3)C2=O)ccc1O
inactive: [1] 98.4% | [2] 96.5% | [3] 94.8% | [4] 87.3% | [5] 92.9% | [6] 81.7% | [7] 93.4% | [8] 82.4% | [9] 92.4% | [10] 111%

NS(=O)(=O)c1ccc(CCn2c(SCC(=O)N/N=C/c3cc4ccccc4[nH]3)nc3ccccc3c2=O)cc1
inactive: [1] 91.4% | [2] 39.2% | [3] 80% | [4] 58.6% | [5] 30.6% | [6] 40.2% | [7] 31.9% | [8] 53.3% | [9] 49.1% | [10] 88.3%

CC(=O)O[C@H]1CC[C@]2(C)[C@H]3CC=C4[C@@H]5CC(C)(C)CC[C@]5(C(=O)OCC(COC(=O)C(Cl)Cl)(COC(=O)C(Cl)Cl)NC(=O)C(Cl)Cl)CC[C@@]4(C)[C@]3(C)CC[C@H]2C1(C)C
active: [2] 8.55%
inactive: [1] 46.7% | [3] 85.9% | [4] 90.4% | [5] 45.1% | [6] 22.7% | [7] 71.9% | [8] 84.4% | [9] 65.9% | [10] 87.3%

CCCCCN(CCCCC)C(=O)C(CCC(=O)O)NC(=O)c1ccc(Cl)c(Cl)c1 (stereo not given)
inactive: [1] 112% | [2] 109% | [3] 93.3% | [4] 112% | [5] 101% | [6] 93% | [7] 90.5% | [8] 98.4% | [9] 99.9% | [10] 105%

Reference: PubChem BioAssay (NCI)
